# Records with an inconclusive call do not appear. Where a call stands in place of a potency, no number is given. Active and inactive are the calls of the source. Unless noted, the call rests on the fitted dose curve; in most records, active means well fitted curve in the direction sought with a large enough effect; inconclusive means small, poorly fitted or top-dose-only effect, or another doubt; inactive means no such curve, though single readings can be large; an effect the other way counts as inactive or inconclusive.
# Key:
# [1] = qHTS profiling of the MIPE4 collection as inhibitors of Plasmodium falciparum (DD2) proliferation (Rep 2) (AID 743346; call rule not given here); conditions: P. falciparum Dd2 in erythrocytes, SYBR Green DNA, 72 h
# How it was run: (§1)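 Parasite DNA was quantified by SYBR Green I fluorescence (ex 485, em 535 nm) after overnight lysis in saponin/Triton buffer at room temperature. Cultures at 0.3% parasitemia and 2.5% hematocrit were first exposed to compound for 72 h at 37 C; signals were normalised to artemisinin (0.29 uM) and vehicle wells.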
# [2] = qHTS profiling of the MIPE4 collection as inhibitors of Plasmodium falciparum (HB3) proliferation (AID 743347; call rule not given here); conditions: P. falciparum HB3 in erythrocytes, SYBR Green DNA, 72 h
# How it was run: as §1
# [3] = High-throughput drug toxicity screening in the BPDCN cell line Gen2.2 (AID 1224824; call rule not given here;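 further: cells exposed to compounds for 48 h before reading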); conditions: Gen2.2 BPDCN cells; at 45.8 µM (top of the series) unless noted
# How it was run: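 Gen2.2 cells (500/well) in phenol red-free RPMI with 10% FBS were exposed to compounds for 48 h at 37 °C, 5% CO2. Viability was read by CellTiter-Glo luminescence and normalized to DMSO (100%) and 9.2 uM bortezomib (0%).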
# [4] = High-throughput drug toxicity screening in the BPDCN cell line Cal-1 (AID 1224825; call rule not given here); conditions: Cal-1 BPDCN cell viability, qHTS; at 45.8 µM (top of the series) unless noted
# How it was run: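 Viability of the BPDCN line Cal-1 is measured as ATP-based luminescence (CellTiter-Glo) following 48 h incubation with compounds. Percent activity uses DMSO-treated wells as 100% and 9.2 uM bortezomib as 0%.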
# [5] = qHTS assay for measurement of the activity of small molecule inhibitors on Zika virus induced Caspase-3 activity in human iPSC derived neural progenitor cells (hNPCs) (AID 1224857); further: nearly all actives have a fitted effect of over 65% in size
# How it was run: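 Cells were plated at 350 per well and grown 16 to 20 hours. Compound pretreatment lasted one hour, after which ZIKV (2 FFU/cell) was added for 6 hours. Percent inhibition was normalized between uninfected and infected controls.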
# [6] = qHTS assay for measurement of the activity of small molecule inhibitors on Zika virus induced Caspase-3 activity in human astrocytoma cells (AID 1224859)
# How it was run: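 Percent inhibition of virus-induced caspase-3/7 signal is calculated against uninfected and ZIKV-infected control cells. Cells are SNB-19, infected at 2 FFU/cell for 6 h after 1 h compound exposure.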
# [7] = qHTS Screen of the MIPE 4.0 Collection Against Ewings Sarcoma (RDES) (AID 1259252); further: nearly all actives have a fitted effect of over 35% in size; further: potency means the concentration at half of the fitted maximal effect
# How it was run: (§2)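 Compound titrations go onto adherent log-phase cells 4 h after seeding, incubate 48 h at 37C, then CellTiter-Glo luminescence reports viability relative to DMSO and cell-free controls.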
# [8] = qHTS Screen of the MIPE 4.0 Collection Against Ewings Sarcoma (TC71) (AID 1259253); further: nearly all actives have a fitted effect of over 40% in size
# How it was run: as §2
# [9] = qHTS Screen of the MIPE 4.0 Collection Against Ewings Sarcoma (EW8) (AID 1259255); further: nearly all actives have a fitted effect of over 35% in size; further: potency means the concentration at half of the fitted maximal effect
# How it was run: as §2
# [10] = qHTS Screen of the MIPE 4.0 Collection Against Ewings Sarcoma (TC32) (AID 1259256); further: nearly all actives have a fitted effect of over 45% in size; further: potency means the concentration at half of the fitted maximal effect
# How it was run: as §2
# [11] = Identifying Small Molecule Inhibitors of Pancreatic Cancer Stem Cells (A2780, Spheroid) (AID 1259357); conditions: Potency: A2780 spheroid viability;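 further: spheroids pre-formed over 14 days in stem cell medium on hydrogel; compound exposure lasted 48 h before the ATP luminescence read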
# How it was run: (§3)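 Viability is scored by CellTiter-Glo luminescence 48 h after dosing, expressed as percent activity against vehicle and no-cell references. Spheroid formats rely on cells cultured 14 days in stem cell media beforehand.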
# [12] = Identifying Small Molecule Inhibitors of Pancreatic Cancer Stem Cells (SN12C, Adherent) (AID 1259358);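 further: cell survival measured after 48 h of compound exposure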
# How it was run: as §3
# [13] = Identifying Small Molecule Inhibitors of Pancreatic Cancer Stem Cells (SN12C, Spheroid) (AID 1259360); conditions: Potency: SN12C spheroid viability
# How it was run: as §3
# [14] = P-glycoprotein substrates identified in KB-8-5-11 adenocarcinoma cell line, qHTS therapeutic library screen (AID 1346987); further: nearly all actives have a fitted effect of over 65% in size
# How it was run: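 In this qHTS, P-gp-rich KB-8-5-11 cells received library compounds across a concentration range. Viability was quantified by luminescence after 72 h at 37 degree C.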
# [15] = qHTS assay to identify small molecule inhibitors of chordoma cells - UCH-1 (AID 1259355); further: nearly all actives have a fitted effect of over 55% in size
# How it was run: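 A 48hr growth-inhibition format: each drug tested at 15 concentrations together with added auranofin, camptothecin, doxorubicin, rubitecan and topotecan, with cell viability quantified as CellTiter-Glo luminescence.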
# [16] = qHTS assay to identify small molecule inhibitors of chordoma cells - UCH-2 (AID 1259356)
# [17] = Identifying Small Molecule Inhibitors of Pancreatic Cancer Stem Cells (A278, Adherent) (AID 1259361); further: nearly all actives have a fitted effect of over 35% in size
# How it was run: as §3
# [18] = Natriuretic polypeptide receptor (hNpr1) antagonism - Pilot counterscreen GloSensor control cell line (AID 1347045; calls by dose curve)
# How it was run: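 HEK293 cGMP-sensor cells; 2% GloSensor reagent 2 h RT; LOPAC compounds in 1:5 titrations 30-50 min; 50 uM SNP 20 min; luminescence pre-read and post-read.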
# [19] = at 28.5 µM unless noted
smiles,measurement,setting,value
CC1=C(C(=O)O)N2C(=O)[C@@H](NC(=O)[C@H](N)C3=CCC=CC3)[C@H]2SC1,"parasite growth, % of control (lower = inhibition)",[1]; [19],74.3%
same,"growth, % of control",[2]; [19],51.2%
same,"cell viability, % of control (lower = more cytotoxic)",[3],145%
same,viability (% of control),[4],99.4%
same,Potency,[5],inactive
same,Potency,[6],inactive
same,Potency,[7],inactive
same,Potency,[8],inactive
same,Potency,[9],inactive
C[C@@H](c1ncncc1F)[C@](O)(Cn1cncn1)c1ccc(F)cc1F,"cell viability, % of control (lower = more cytotoxic)",[3],56.5%
same,viability (% of control),[4],55.6%
same,Potency,[5],inactive
same,Potency,[6],inactive
same,Potency,[7],inactive
same,Potency,[8],inactive
same,Potency,[10],inactive
CCOC(=O)C1=C(O)C(=O)N(Cc2ccccc2)C1,"parasite growth, % of control (lower = inhibition)",[1]; [19],91%
same,"growth, % of control",[2]; [19],93.7%
same,"cell viability, % of control (lower = more cytotoxic)",[3],81.5%
same,viability (% of control),[4],112%
same,Potency,[5],inactive
same,Potency,[6],inactive
same,Potency,[7],inactive
same,Potency,[8],inactive
same,Potency,[9],inactive
same,Potency,[11],inactive
same,Potency,[12],inactive
same,Potency,[13],inactive
same,Potency,[14],inactive
CC(=O)Nc1ccc(O)cc1,"cell viability, % of control (lower = more cytotoxic)",[3],105%
same,viability (% of control),[4],33.3%
same,Potency,[5],inactive
same,Potency,[6],inactive
same,Potency,[7],inactive
same,Potency,[8],inactive
CCOc1cc(CC(=O)N[C@@H](CC(C)C)c2ccccc2N2CCCCC2)ccc1C(=O)O,"parasite growth, % of control (lower = inhibition)",[1]; [19],91.4%
same,"growth, % of control",[2]; [19],75.6%
same,"cell viability, % of control (lower = more cytotoxic)",[3],23.9%
same,viability (% of control),[4],27.5%
same,Potency,[5],inactive
same,Potency,[6],inactive
same,Potency,[7],inactive
same,Potency,[8],inactive
same,Potency,[9],inactive
same,Potency,[10],inactive
same,Potency,[15],inactive
same,Potency,[16],inactive
same,Potency,[14],inactive
C[C@@H](N)C1CCC(C(=O)Nc2ccncc2)CC1 (stereo partly specified),"parasite growth, % of control (lower = inhibition)",[1]; [19],78.9%
same,"growth, % of control",[2]; [19],72.6%
same,"cell viability, % of control (lower = more cytotoxic)",[3],84.4%
same,viability (% of control),[4],79.9%
same,Potency,[5],inactive
same,Potency,[6],inactive
same,Potency,[8],inactive
same,Potency,[9],inactive
same,Potency,[10],inactive
same,Potency,[12],inactive
same,Potency,[13],inactive
same,IC50 (viability decrease),[17],inactive
CN1C(C(=O)Nc2ccccn2)=C(O)c2sccc2S1(=O)=O,"cell viability, % of control (lower = more cytotoxic)",[3],40.6%
same,viability (% of control),[4],90.4%
same,Potency,[5],inactive
same,Potency,[6],inactive
same,Potency,[7],5.9 µM (active)
same,Potency,[9],inactive
same,Potency,[10],inactive
same,Potency,[15],inactive
same,Potency,[16],inactive
same,Potency,[14],inactive
O=C(O)c1cccnc1Nc1cccc(C(F)(F)F)c1,"parasite growth, % of control (lower = inhibition)",[1]; [19],77.4%
same,"growth, % of control",[2]; [19],74%
same,"cell viability, % of control (lower = more cytotoxic)",[3],122%
same,viability (% of control),[4],88.7%
same,Potency,[5],inactive
same,Potency,[6],inactive
same,Potency,[8],inactive
same,Potency,[9],inactive
same,Potency,[10],inactive
same,Potency,[15],inactive
same,Potency,[16],inactive
same,Potency,[14],inactive
CCOC(=O)C(C)Oc1cccc2c(=O)n(CC(=O)Nc3ccc4c(c3)OCCO4)ccc12 (stereo unspecified),"parasite growth, % of control (lower = inhibition)",[1]; [19],81.6%
same,"growth, % of control",[2]; [19],96%
same,"cell viability, % of control (lower = more cytotoxic)",[3],102%
same,viability (% of control),[4],88%
same,Potency,[5],inactive
same,Potency,[6],inactive
same,Potency,[8],inactive
same,Potency,[9],2.64 µM (active)
same,Potency,[10],3.32 µM (active)
same,Potency,[12],inactive
same,Potency,[13],inactive
same,Potency,[14],inactive
same,Potency,[18],inactive
CCCCN(CCCC)CCC(O)c1cc2c(Cl)cc(Cl)cc2c2cc(C(F)(F)F)ccc12 (stereo unspecified),"parasite growth, % of control (lower = inhibition)",[1]; at 9.64 µM (top of the series),11%
same,"parasite growth, % of control (lower = inhibition)",[1]; at 28.5 µM,10.3%
same,"growth, % of control",[2]; at 9.64 µM (top of the series),5.69%
same,"growth, % of control",[2]; at 28.5 µM,7.8%
same,"cell viability, % of control (lower = more cytotoxic)",[3],34.8%
same,viability (% of control),[4],64.8%
same,Potency,[5],inactive
same,Potency,[6],inactive
same,Potency,[7],inactive
same,Potency,[9],inactive
same,Potency,[16],inactive
